hgDAF-12 ag: activates the H. glycines DAF-12 receptor ligand-binding domain | HEK293 GAL4-hgDAF12 UAS-luciferase reporter, agonist luminescence; normalized to butyrate control | activation, % at 6.8 µM | 370,000 tested, 1.8% active | AID 687014;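 active means activation above a cutoff set at the mean of all screened compounds plus 3 SD, cut at about 10% in these data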;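 further: 0% = DMSO wells and 100% = sodium butyrate wells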
DAX1 inh: DAX1 (NR0B1) inhibition, primary screen; HEK293T StAR-luciferase reporter, SF-1/DAX-1 repression relief; inhibition, % at 6.8 µM; 370,000 tested, 1.1% active;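 active means inhibition above the mean over all tested compounds plus 3 SD, cut at about 3.6% in these data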;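 further: 0% = DAX-1 cells with DMSO and 100% = cells lacking DAX-1 with DMSO; higher inhibition means more luminescence from relief of DAX-1 repression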
Wnt bcat act: activators of Wnt/beta-catenin signaling; Wnt/beta-catenin reporter cell assay, activator, plate reader; activation, % at 9.35 µM; 300,000 tested, 1.2% active; AID 743398; in the data active means activation above about 30%, passing the limit was not always enough; inconclusive means no clear call, values can overlap the other calls;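 further: 0% = neutral control wells and 100% = positive control wells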
ssDAF12 agonist: activates DAF-12 receptor from parasite S. stercoralis. HEK293 ssDAF-12/GRIP1 lit1-tk-luc reporter, luminescence; % of 3 µM dafachronic acid response. 370,000 tested, 1% active. activation, % at 6.8 µM;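 active means activation above the mean over all tested compounds plus 3 SD, cut at about 0.9% in these data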;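 further: 0% = DMSO-only wells and 100% = 3 µM delta7-dafachronic acid wells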
esBAF inh: inhibitors of esBAF chromatin remodeling in mouse ES cells. Bmi1-luciferase knock-in reporter, 24 h; 100% = twice the neutral-well signal. reporter increase, % at 12.5 µM. 350,000 tested, 2% active. AID 602393; in the data active means activation above about 40%; inconclusive means no clear call, values can overlap the other calls;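 further: 0% = median of the plate's neutral control wells and 100% = double that signal; a rise in the Bmi1 reporter signal indicates esBAF inhibition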
hcDAF12 agonist: activates DAF-12 receptor from parasite H. contortus. 370,000 tested, 1.4% active. activation, % at 6.8 µM. HEK293 hcDAF-12 lit1-tk-luc reporter, luminescence; 0% DMSO, 100% Δ7-dafachronic acid;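 active means activation above the mean of all tested compounds plus 3 SD, cut at about 5.5% in these data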;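 further: 100% = response to 3 µM Δ7-dafachronic acid high control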
Starred values were filed as active, the others as inactive; ? = inconclusive; . = no result shown. This is a sample that favours compounds with a hit; in the whole collection about 4.2% have one here.

SMILES	hgDAF-12 ag	DAX1 inh	Wnt bcat act	ssDAF12 agonist	esBAF inh	hcDAF12 agonist
O=C(NC(=S)NNC(=O)[C@H]1C[C@@H]1c1ccccc1)c1cccc(F)c1	0	1	2	1.4*	.	1
COc1ccc(C(=O)NN=C2CCCC2)cc1	3	0	0	-1	45*	1
N#Cc1ccc(-c2csc(-c3ccno3)n2)cc1	0	0	-1	-2	.	-1
C[C@@H]1CCCCO[C@@H](CN(C)C(=O)Nc2ccccc2)[C@@H](C)CN([C@@H](C)CO)C(=O)c2cc(NS(=O)(=O)c3ccc(Cl)cc3)ccc2O1	.	.	.	.	1	.
COc1ccc(NC(=O)Nc2ccc3c(c2)CC(=O)N([C@@H](C)CO)C[C@@H](C)[C@H](CN(C)S(=O)(=O)c2ccc(F)cc2)O3)cc1	.	.	.	.	1	.
CN(C)c1ccc(CC(=O)c2nc3ccccc3s2)cc1	-2	-1	0	-2	.	-1
CC(=O)c1ccc(NC(=O)CCc2nnc3ccc(N4CCCC4)nn23)cc1	4	0	10	-1	57*	2
COc1cccc(C2Oc3ccccc3C3CC(c4cccs4)=NN32)c1 (configuration not stated)	7	1	24	-1	.	5.8*
O=C(Nc1ccccc1Cl)c1ccc(Cl)cc1Cl	4	0	8	-1	9	-1
CC(=O)c1ccc(NC(=O)CNCc2cccs2)cc1	5	1	14	-1	54*	2
O=C(NN1C(=O)/C(=C/c2ccc(O)c(O)c2)SC1=S)c1ccccc1	-1	0	-3	1.2*	5	-1
COc1ccc(C)c2sc(=NC(=O)c3ccc(C(C)=O)cc3)n(C)c12	13*	2	22	0	.	2
C[C@@H]1CN([C@H](C)CO)C(=O)Cc2cc(NC(=O)Nc3ccc(F)cc3)ccc2O[C@H]1CN(C)C(=O)Nc1ccccc1	.	.	.	.	0	.
O=C(CCC1CCCC1)NCCCNC(=O)CCC1CCCC1	5	0	-3	0	.	5.9*
CCn1ncc(C(=O)Nc2ccc(S(=O)(=O)N3CCCC3)cc2)c1C	0	0	.	-1	10	-2
COc1ccc(Cl)cc1C(=O)O/N=C(\N)c1ccc(Cl)cc1	1	1	5	-1	.	6.0*
Cc1ccc2nc(-c3cccc(S(=O)(=O)N(C)C)c3)cn2c1	11*	1	.	0	83*	2
Cc1ccc(/C=N/Nc2ncnc3nc[nH]c23)cc1	9	1	47*	-1	0	-1
COc1ccc(C(=O)NC2=NCCS2)cc1	12*	2	36*	0	18	0
Cc1noc(C)c1S(=O)(=O)Nc1ccc2c(c1)CC(=O)N([C@H](C)CO)C[C@@H](C)[C@H](CN(C)C(=O)Nc1ccc(F)cc1)O2	.	.	.	.	1	.
CN(C)C(CNC(=O)c1cccc(OC(F)F)c1)c1ccco1 (configuration not stated)	-1	0	6	0	45*	2
Cc1nnc2n(c1=O)N=C(c1ccc(Cl)cc1)CS2	8	2	-1	0	.	6.0*
CCCc1cc(=O)oc2cc(OCC(=O)Nc3ccccn3)ccc12	9	4.0*	23	0	17	1
Nc1nc(-c2ccccc2)c(N=Nc2ccccc2Cl)s1	5	-1	.	-1	.	5.8*
O=C(Nc1nnc(C(F)(F)F)s1)c1c(F)cccc1F	-2	0	0	-1	4	-1
SMILES	hgDAF-12 ag	DAX1 inh	Wnt bcat act	ssDAF12 agonist	esBAF inh	hcDAF12 agonist
O=c1c2ccccc2oc2cc(Br)ccc12	1	0	-3	-1	71*	2
O=C(COC(=O)Cn1cnc2ccccc2c1=O)Nc1ccc(Cl)cc1	0	-1	1	0	.	1
NC(=O)CSc1nnc(-c2ccc3c(c2)OCO3)o1	13*	3	8	2.8*	.	3
COC(=O)c1cnn(-c2ccccc2)c1N	-2	0	1	-1	-7	0
O=S(=O)(N[C@H]1CC[C@H](CCn2cc(-c3cccc(F)c3)nn2)O[C@H]1CO)c1ccc(Cl)cc1	.	.	.	.	-10	.
Cc1ccccc1C(=O)NCCOc1ccccc1Cl	12*	2	14	1.1*	29	3
CCN(C)C1CN(Cc2cn(Cc3ccc(C(F)(F)F)cc3)nn2)S(=O)(=O)C1 (configuration not stated)	-2	4.1*	-2	-1	.	1
CCNC(=O)[C@H]1[C@H](CO)[C@H]2Cn3c(ccc(C4=CCCC4)c3=O)[C@@H]1N2C(=O)CC	.	.	.	.	-2	.
CCCCCCOc1ccc(/C(N)=N/O)cc1	11*	-1	.	-1	75*	4
Cc1ccc(C(=O)Nc2ccc(-c3csc(C)n3)cc2)cc1	9	1	24	-1	.	0
CO[C@H]1CN(C)C(=O)c2ccc(NC(C)=O)cc2OC[C@H](C)N(C(=O)C2CCC2)C[C@H]1C	.	.	.	.	-3	.
COc1ccc(-c2csc(NC(=O)COC(=O)c3ccco3)n2)cc1	11*	2	20	-1	.	3
CCOC(=O)c1ccc2[nH]c(C)cc(=O)c2c1	-1	0	.	-1	4	-1
CCC(C)NC(=O)c1cc(-c2ccc3c(c2)OCO3)on1 (configuration not stated)	9	2	41*	0	3	4
COc1ccc(C(=O)COc2cccc(NC(=O)c3ccco3)c2)cc1	1	0	-2	-1	.	0
CCOC(=O)/C=C1\SCC(=O)N1CC(=O)Nc1ccc2c(c1)CCC2	-1	0	43*	-1	1	-1
COc1cccc(C(=O)Nc2ccc3c(c2)C(=O)N(C)[C@@H]2CC[C@H](CC(=O)NCc4ccccc4F)O[C@H]2CO3)c1	.	.	.	.	2	.
CCC(C)(C)c1nnc(NC(=O)c2ccc([N+](=O)[O-])cc2)s1	2	0	4	0	48*	-1
C[C@H](CO)N1C[C@H](C)[C@H](CN(C)S(=O)(=O)c2ccc(F)cc2)Oc2ccc(NS(=O)(=O)c3ccccc3)cc2CC1=O	.	.	.	.	2	.
COc1cnn(-c2ccccc2)c(=O)c1OC	-1	0	50*	-1	.	0
COC(=O)c1ccccc1NC(=O)c1cc(C2CC2)on1	5	0	6	-1	17	2
C[C@H](CO)N1C[C@H](C)[C@H](CN(C)S(C)(=O)=O)OCCCC[C@H](C)Oc2ccc(NC(=O)Nc3ccc(C(F)(F)F)cc3)cc2C1=O	.	.	.	.	-4	.
C/C(=N\NC(=O)c1nn(C)cc1Br)c1cccc(NC(=O)C2CCCC2)c1	11*	2	.	0	7	1
CCS(=O)(=O)NCC[C@H]1CC[C@H](NS(=O)(=O)c2cccc(Cl)c2)[C@@H](CO)O1	.	.	.	.	-5	.
O=C(CSc1nnc(NC(=O)c2ccccc2)s1)NCc1ccco1	6	3	19	0	-1	2
